Screening data: PubChem BioAssay, National Center for Advancing Translational Sciences (NCATS)
Sampled rows, rich in hits. Any-hit rate of the full collection: about 12%.
PLK1 PBD inh: inhibitors of human PLK1 polo-box domain binding. Plk1 PBD binding of FITC phosphopeptide, fluorescence polarization. Potency, µM, without a hit: max response, negative = inhibition, actives largely listed as inhibitors. 360,000 compounds, 2.8% hits. AID 720504; note: series mostly up to about 57 µM; nearly all actives have a fitted effect of over 65% in size
Target sequence (P53350 whole entry, looked up, the tested form may be a part): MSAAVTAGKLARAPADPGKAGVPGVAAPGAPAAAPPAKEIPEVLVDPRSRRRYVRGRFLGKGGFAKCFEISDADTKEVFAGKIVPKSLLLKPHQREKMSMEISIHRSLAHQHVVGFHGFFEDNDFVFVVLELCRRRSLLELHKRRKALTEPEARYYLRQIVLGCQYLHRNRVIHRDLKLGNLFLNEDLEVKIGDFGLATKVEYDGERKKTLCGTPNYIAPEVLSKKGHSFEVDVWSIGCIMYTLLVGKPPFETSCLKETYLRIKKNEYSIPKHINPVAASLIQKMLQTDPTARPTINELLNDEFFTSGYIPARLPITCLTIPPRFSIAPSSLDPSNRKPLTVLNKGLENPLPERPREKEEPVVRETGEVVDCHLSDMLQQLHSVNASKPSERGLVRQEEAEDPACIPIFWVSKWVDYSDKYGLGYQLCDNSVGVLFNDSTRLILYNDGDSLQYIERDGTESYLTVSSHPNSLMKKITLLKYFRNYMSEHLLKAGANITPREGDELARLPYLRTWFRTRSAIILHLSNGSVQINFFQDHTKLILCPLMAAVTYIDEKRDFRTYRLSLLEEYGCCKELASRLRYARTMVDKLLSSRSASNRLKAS
RORgamma inh: ROR gamma (mouse) transcription inhibition. P51450. Drosophila S2 Gal4-RORgamma UAS-luciferase reporter, 20 h. Potency, µM (series often up to 53.6 µM), inactives show top-dose activity change, negative = inhibition, most hits filed as inhibitors. 310,000 compounds, 5.4% hits. AID 2551; note: nearly all actives have a fitted effect of over 60% in size
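Read-out: Photinus luciferase luminescence; inhibitors lower reporter signal. Insect Schneider cells with Gal4-ROR gamma fusion under metallothionein promoter, UAS reporter; 700 uM final copper sulfate induction, 20 hr, ambient temperature.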
ALDH1A1 block: ALDH1A1 (human) enzyme inhibition; 220,000 compounds, 7.3% hits; Potency, µM (top dose mostly 75.3 µM), for the others: top-dose activity, negative = inhibition, most hits filed as inhibitors; P00352; AID 1030; Purified ALDH1A1, NADH fluorescence, propionaldehyde substrate; active = well fitted inhibition curve with a large enough effect, not every such curve was filed as active; inconclusive = small, poorly fitted or top-dose-only effect, or another doubt; inactive = no such curve, though single readings can be large or run the other way;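 note: plate controls were no enzyme wells and a reference inhibitor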
VP16 counter: Gal4-VP16 reporter inhibition counter-screen; Drosophila S2 Gal4-VP16 UAS-luciferase, luminescence, 20 h; AID 2546; Potency, µM (titrated, usually from 53.6 µM), for inactives: top-dose activity, negative = inhibition, usual class: inhibitors; 310,000 compounds, 3.5% hits;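 note: Gal4-VP16 expression switched on by copper sulfate through the metallothionein promoter; nearly all actives have a fitted effect of over 50% in size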
Sfp inh: Sfp phosphopantetheinyl transferase inhibition; Q9F4F7; Biochemical Sfp PPTase activity, qHTS; Potency, µM, inactives show largest response in the series, negative = inhibition, usual class: inhibitors; 310,000 compounds, 3.5% hits; AID 1490;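 note: the enzyme is Sfp with the accession as filed and its product quenches rhodamine fluorescence; 0% = enzyme reaction without inhibitor and -100% = no enzyme wells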
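Fluorescence-quenching assay: 15 nM Sfp-PPTase preincubated 15 min at room temperature with compound, then 5 uM rhodamine-CoA and 12.5 uM BHQ-2-labelled YbbR peptide added. Fluorescence (ex 525/em 598 nm) read at start and after 30 min; difference gives rate.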
Active calls of the source: *; ? = inconclusive; . = not tested or not shown; [ ] = remark or other dose. Unless noted, calls come from the whole dose curve; as a rule, active = well fitted curve in the direction sought with a large enough effect; inconclusive = small, poorly fitted or top-dose-only effect, or another doubt; inactive = no such curve, though single readings can be large; an effect the other way counts as inactive or inconclusive. Unless noted, % is set by controls: 0 for no effect and ±100 for the full control effect; potency is the fitted concentration of half-maximal effect.

SMILES	PLK1 PBD inh	RORgamma inh	ALDH1A1 block	VP16 counter	Sfp inh
CCc1cccc(C)c1NC(=S)N(CCOC)C(C)c1ccco1 (stereo not drawn)	1%	10µM*	.	0%	13%
CCN(C(=O)CN1C(=O)NC2(CCC(C)CC2)C1=O)C1CCCCC1 (stereo not drawn)	3%	.	.	.	.
CCC1Sc2ccc(S(=O)(=O)Nc3ccc(OC)cc3)cc2NC1=O (stereo not drawn)	2%	6%	.	-21%	-14%
CC1CCN(c2ccccc2NC(=S)NC(=O)c2cccs2)CC1	-3%	2.2µM*	?	6.3µM*	12%
C[C@@H](C(=O)NCc1ccc(S(C)(=O)=O)cc1)[C@H]1C[C@]1(C)[C@H](NC(=O)OCc1ccccc1)c1ccccc1	-12%	8.9µM*	6.3µM*	-8%	0%
COc1ccc(C2CC(C(F)(F)F)n3nc(C(=O)N(C)Cc4cn(C)nc4C)c(Cl)c3N2)cc1 (stereo not drawn)	1%	?	-1%	2%	13%
Cc1[nH]c2ccc(C(=O)O)cc2c1C	1%	18%	?	?	-11%
CCCCCCN(CCCCCC)C(=O)Cc1c(-c2ccc(Cl)cc2)[nH]c2ccc(Cl)cc12	.	-2%	?	3%	16%
O=C(CSc1ncccn1)N1CCc2ccccc2C1	-6%	-9%	3%	3%	-15%
Cc1cc(C)c(OCC(=O)OCC(=O)NCc2ccco2)c(C)c1	3%	.	.	.	.
CC1=C(C(=O)N2CCCCCC2)CC(CC(=O)NCCCCc2ccccc2)C(=O)N1Cc1ccccc1 (stereo not drawn)	0%	.	.	.	.
S=C(NCCc1ccccc1)Nc1ccc(Br)cc1	-16%	5µM*	1%	?	0%
CCCCN(C(=S)NC(=O)c1ccccc1)c1c(N)n(Cc2ccccc2)c(=O)[nH]c1=O	?	?	?	-13%	6%
C[C@@H](c1ccccc1)N1C(=O)[C@H]2[C@H]3[C@H](O)[C@H](O)C/C(=N/OCc4ccccc4)[C@H]3CC[C@@H]2C1=O	.	1%[10 µM]	1%[13.5 µM]	0%[10 µM]	23%
Cc1ccc(-c2nc(C)c(C(=O)O)s2)cc1	-15%	8.9µM*	-10%	?	26%
CCn1nc(NC(=O)c2ccccn2)c2cc3cccc(C)c3nc21	-3%	3.2µM*	?	4µM*	-6%
COc1ccccc1NCC(=O)N/N=C/c1cccnc1	-3%	16%	?	-9%	7%
CC(C)(C)CC(C)(C)c1ccc(OCCO)cc1	.	34%	-5%	?	-9%
O=S1(=O)C2CC3C=CC2(CN1Cc1ccccc1)O3 (stereo not drawn)	.	17%	.	6%	3%
COC(=O)C1C2CC(C(Br)C2Br)C1C(=O)O (stereo not drawn)	1%	.	.	.	.
COc1ccc2c(c1)-c1nc(/N=C/c3cccc(OC)c3O)sc1CC2	-12%	25%	11µM*	-16%	-1%
CCN(CC)S(=O)(=O)c1cccc(-c2n[nH]c(=S)n2/N=C/c2ccc(Br)cc2)c1	21µM*	?	-16%	?	-24%
c1ccc(-c2nc(CSc3n[nH]c(-c4cccs4)n3)cs2)cc1	-29%	32µM*	?	5%	-5%
COc1cc2c(cc1OC)C1(O)C(=O)c3ccc(O)c(C(=O)O)c3OC1CO2 (stereo not drawn)	.	-8%	-11%	7%	-19%
O=C(NNC(=S)Nc1ccc(F)cc1)c1cccc([N+](=O)[O-])c1	-13%	-42%	-6%	-6%	5%
SMILES	PLK1 PBD inh	RORgamma inh	ALDH1A1 block	VP16 counter	Sfp inh
Cc1cccc(NC(=S)NC(=O)/C=C/c2ccco2)n1	-15%	10µM*	?	?	?
CC(C)(C)NNC(=S)Nc1cccc(F)c1	-1%	0.63µM*	?	3.5µM*	-4%
Cc1ccc(C2=NN(C3=NN=C(N)Cc4ncnn43)C(O)(C(F)(F)F)C2)cc1 (stereo not drawn)	0%	8.9µM*	?	?	27%
S=C1NCc2cncnc2N1	4%	.	.	.	.
O=C(COC(=O)c1cccc(NS(=O)(=O)/C=C/c2ccccc2)c1)Nc1ccccc1OC(F)F	-7%	40%	?	-6%	13%
CC(C)(C)C(=O)Nc1nnc([C@H]2C[C@H](O)[C@@H](CO)O2)s1	3%	.	.	.	.
CN(C)/C=C1/NC(=S)NC1=O	-5%	-3%	-1%	2%	79µM*
Cc1nc2sc(C(c3ccco3)N3CCC(C)CC3)c(O)n2n1 (stereo not drawn)	-14%	-15%	?	5%	16µM*
O=C(NC1CCCCC1)c1cccc(NC(=O)c2ccccc2Cl)c1	-7%	.	.	.	.
O=C(CSc1ccc(Cl)cc1)N1CCN(c2ccc([N+](=O)[O-])cc2Cl)CC1	-19%	?	20µM*	?	6%
O=Cc1ccc(-n2nncc2-c2ccc([N+](=O)[O-])cc2)cc1	-14%	3%	13µM*	-6%	-17%
O=S(=O)(O)Sc1ccccc1	6µM*	.	.	.	.
COc1cc(O)c(C(CC(=O)N2CCCCC2)c2ccc3c(c2)OCO3)c(OC)c1 (stereo not drawn)	0%	14µM*	.	-5%	13%
Nc1c(C(=O)O)sc2nc(-c3ccccc3)cc(-c3ccccc3)c12	?	-10%	20µM*	2%	-12%
CCNC(=S)N1CCN(c2nc(-c3cccc(OC)c3)cs2)CC1	-22%	14%	.	?	2%
CCSc1n[nH]c(=S)s1	-9%	?	1.8µM*	?	-76%
COc1cccc(C(=O)Oc2c(CN3CCOCC3)cc(Cl)c3cccnc23)c1	0%	2.8µM*	8%	4.5µM*	-16%
C/C=C/OC(=O)NC(c1ccccc1)[C@]1(C(C)=O)CCCC1=O (stereo partly drawn)	.	2%[10 µM]	4%[13.5 µM]	-4%[10 µM]	6%
Cc1ccc(O)c(C=Nc2cc(C)ccc2O)c1	-9%	?	-4%	20µM*	-8%
COCCNC(=S)N/N=C1\CC(C)CC(C)(C)C1 (stereo not drawn)	-8%	1µM*	8.9µM*	3.5µM*	50µM*
CN(C)CC(=O)Nc1nc(-c2ccccc2)cs1	?	11µM*	-2%	?	-2%
N=C(N)SCCSC(=N)N	.	.	10%[13.5 µM]	.	.
COc1ccc(NC(=O)c2cccs2)cc1	-2%	-16%	-4%	-10%	12%
Cc1ccc(C(=O)Nc2nnc(C)s2)cc1	-1%	10µM*	6%	-18%	0%
